# Test results published in PubChem BioAssay AID504558 (Broad Institute, 2011).
# About 2,400 (0.69%) of roughly 350,000 compounds were called active. This is one part of a sample in which actives are shown more often than they occur. A number with no mark means an inactive call. No stated cut-off is given here; in the data, active means inhibition above about 41%; inconclusive means no clear call, values can overlap the other calls; inactive means below that.
# Assay: blockers of LMP1-induced NF-kB reporter signal – cell-based, luminescence, single point, primary screen (AID 504558);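 further: 0% = neutral control wells and 100% = reference inhibitor control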
# Details: LMP1-induced NF-kappaB luciferase reporter cells, at 12.5 µM, active compounds read high
row,Compound,inhibition
1,Cc1cc(=O)[nH]c(=S)[nH]1,80.5% (active)
2,CCN(CC)C(=O)C(C)N1c2cccc3cccc(c23)S1(=O)=O (configuration not stated),11.1%
3,O=C(COc1ccc(S(=O)(=O)N2CCCC2)cc1[N+](=O)[O-])N1CCCCC1,-1.43%
4,CCCn1c(N)c(C(=O)CSc2nnc(Cc3cccs3)n2C2CC2)c(=O)[nH]c1=O,0.699%
5,C[C@@H]1CN([C@H](C)CO)C(=O)c2cc(Br)cnc2O[C@@H]1CN(C)Cc1cncnc1,-0.147%
6,Cc1ccccc1OS(=O)(=O)c1cccc([N+](=O)[O-])c1,0.335%
7,CC(C)OCC(O)CN1CCN(C(c2ccccc2)c2ccccc2)CC1 (configuration not stated),-3.08%
8,NC(=O)c1sc2nc3c(c(-c4ccccc4)c2c1N)CCC3,44.3% (active)
9,Cc1ccc(-c2nc3ccc(Cl)cn3c2Cc2ccccc2)cc1,-21.9%
10,COc1cc(SC)ccc1C(=O)NNC(=O)C1COc2ccccc2O1 (configuration not stated),3.35%
11,Cc1cccc(N(C(=O)Cn2nnc(-c3ccc(C)o3)n2)C(C(=O)NC2CCCC2)c2ccncc2)c1 (configuration not stated),9.95%
12,COc1ccc(CC(=O)Nc2sc(Cc3ccccc3)c(C)c2C(N)=O)cc1,0.44%
13,Cc1ccc(C(=O)OCC(=O)NC2CCCCCCC2)cc1C,7.43%
14,O=C(Nc1ccc([N+](=O)[O-])cc1)C1CC12CCC2 (configuration not stated),-7.83%
15,COc1cnc(-c2ccccn2)nc1Oc1ccc(C(C)(C)C)cc1,-4.07%
16,O=C(N/N=C/c1ccccn1)C12CC3CC(CC(C3)C1)C2,-4.71%
17,CCN(CC)C(=O)C1=C(C)N(Cc2ccc(F)cc2)C(=O)C(CC(=O)NC2CCCC2)C1 (configuration not stated),5.32%
18,CC1=C(C(=O)N2CCOCC2)CC(CC(=O)NCC2CCCCC2)C(=O)N1Cc1ccc(F)cc1 (configuration not stated),-0.637%
19,O=C(c1cc(-c2cccc(O)c2)on1)N1CCc2ccccc2C1,-0.0205%
20,CCN(Cc1ccncc1)C(=S)Nc1ccccc1C,0.031%
21,CC(C)[C@H](NC(=O)c1ccccc1F)C(=O)Nc1cccc(S(=O)(=O)N2CCOCC2)c1,-8.03%
22,N=C1C(c2nc3ccccc3s2)=C(O)CN1NC(=O)c1ccc([N+](=O)[O-])cc1,-6.15%
23,C[C@H](CO)N1C[C@H](C)[C@@H](CN(C)C(=O)c2cccc(F)c2)Oc2cc(-c3cncnc3)ccc2S1(=O)=O,-0.771%
24,C[C@@H]1CN([C@H](C)CO)S(=O)(=O)c2ccc(C#CC3CCCCC3)cc2O[C@H]1CN(C)C(=O)Cc1ccncc1,-11.3%
25,CCOc1ccc(N/C=C/C(=O)c2ccccc2)cc1,82.1% (active)
26,Cc1cc2ccccc2n1CCNC(=O)COc1ccc2ccccc2c1,52.5% (active)

row,Compound,inhibition
1,CCc1cc(-c2nnn(CCC3COCCO3)c2CC)ccc1-c1cn(Cc2ccc3ccccc3c2)nn1 (configuration not stated),0.755%
2,CCCCN1C(=O)C(CC(=O)NC(c2ccccc2)c2ccccc2)CC(C(=O)N2CCOCC2)=C1C (configuration not stated),-3.52%
3,CC(/C=N/NC(=O)c1cc(-c2ccc3ccccc3c2)n[nH]1)=C\c1ccco1,-39.1%
4,COCCCn1c(=O)/c(=C/c2ccccc2OC(C)C)s/c1=C(\C#N)C(=O)Nc1ccc(C(=O)O)cc1,4.37%
5,O=C(C1=C[C@H](c2coc3ccccc3c2=O)C[C@H](OCc2ccc(CO)cc2)O1)N1CCN(Cc2ccccc2)CC1,72.5% (active)
6,COC(=O)CCNc1ccc2c(c1)OCCO2,45.2% (active)
7,O=S1(=O)CCN(Cc2ccccc2)CC1,0.572%
8,CCCCN1CC(C)(C)[C@H](CC(=O)Nc2ccc(Br)cc2)C1=O,3.19%
9,COc1ccccc1NC(=O)C(CC(=O)O)Cc1cc(C)cc(C)c1 (configuration not stated),-13.3%
10,Cc1ccc(C(=O)NC(C)C(c2cccs2)N2CCOCC2)cc1C (configuration not stated),3.97%
11,Cc1cccc(NC(=O)/C=C/c2ccc3c(c2)OCO3)n1,-23.8%
12,CNS(=O)(=O)c1ccc2c(c1)[nH]c(=S)n2C,8.35%
13,CC(=O)Nc1ccc(C=Cc2ccc([N+](=O)[O-])cc2)cc1,-20.1%
14,NS(=O)(=O)c1cccc(NC(=O)CN2CCCc3ccccc32)c1,-3.3%
15,O=c1[nH]c2ccccc2n1C1CCN(CCOc2ccccc2)CC1,5.46%
16,CC(=O)c1ccc(Oc2cc(C)nc(-n3nc(C)cc3C)n2)cc1,89.4% (active)
17,CN1OC[C@@H]2CN(C(=O)c3ccc(-c4ccccc4)cc3)[C@H](c3ccc(-c4cccc(F)c4)cc3)C[C@@H]21,-3.6%
18,COc1ccc(S(=O)(=O)N2CCC(C(=O)NCCC(=O)Nc3ccccc3OC)CC2)cc1,1.21%
19,O=C(Nc1ccc(C(=O)N2CCOCC2)cc1)Nc1cccc(C(F)(F)F)c1,65.4% (active)
20,CCCCCCN1C[C@H](O)[C@@H](n2cc(C3CC3)nn2)C[C@@H]1c1ccc(Cl)cc1,-2.06%
21,C=CCNc1cnn(-c2ccc(C)cc2)c(=O)c1Cl,-12.1%
22,Cc1ccn2cc(C(=O)NC3CCN(Cc4ccccc4)CC3)nc2c1,5.73%
23,CCOc1cc(/C=N/NC(=O)c2c(C)nc3ccc(Cl)cn23)ccc1O,-8.3%
24,Oc1ccccc1N1CCN(C(=S)NCc2ccccc2)CC1,0.986%
25,CC(CN1CCOCC1)OC(=O)c1ccc(Cl)cc1Cl (configuration not stated),-3.67%
26,CC(=O)N1CCCc2cc(S(=O)(=O)N3CCCC(C(=O)N4CCN(c5cccc(Cl)c5)CC4)C3)ccc21 (configuration not stated),42.1% (active)
